{"source": "PubChem BioAssay (NCI)", "note": "Compounds without any hit were thinned out: in the full panel of roughly 83,000, 20% have a hit.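 Assay: single dose, 48 h. Readout: percent growth (0 = no net growth; negative = cell death). Active: <10.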 Values without a mark were called inactive. Calls of active or inactive are those of the source.", "data": [{"test_system": "HL-60(TB) leukemia", "assay": "NCI-60 one-dose screen, 48 h (100 = growth as untreated, 0 = no growth, -100 = all killed)", "conditions": "10 µM unless noted", "values": [{"smiles": "N#Cc1c(Oc2ccc([N+](=O)[O-])cc2)nc2sc3cc(Cl)ccc3n2c1=N", "growth": "151%"}, {"smiles": "COc1ccc(C(C)C=O)cc1", "note": "(stereo not given)", "growth": "96.9%"}, {"smiles": "COc1cc(C(=O)N2CCN(c3cc4c(cc3F)c(=O)c(C(=O)NO)cn4C3CC3)CC2)cc(OC)c1OC", "growth": "101%"}, {"smiles": "COc1ccc2oc(-c3ccc(Cl)cc3)c(N3CCN(C)CC3)c2c1", "growth": "28.2%"}, {"smiles": "CCCCCCCCOC(=O)CC[C@@H](C)[C@H]1CC[C@H]2[C@@H]3[C@H](OC(=O)CCN)C[C@@H]4C[C@H](OC(=O)CCN)CC[C@]4(C)[C@H]3C[C@H](OC(=O)CCN)[C@]12C", "growth": "43.7%"}, {"smiles": "O=C(Cn1cc(CO)nn1)Nc1nc2ccccc2s1", "growth": "97.1%"}, {"smiles": "COc1cc(/C=C/C(=O)c2ccc(-n3cc(CN4CCN(c5cc6c(cc5F)c(=O)c(C(=O)O)cn6C5CC5)CC4)nn3)cc2)cc(OC)c1OC", "growth": "98.8%"}, {"smiles": "CCc1ccc(C2=C/C(=C/c3ccccc3)C(=O)N2CCc2ccc(S(N)(=O)=O)cc2)cc1", "growth": "100%"}, {"smiles": "Nc1c(C(=O)Nc2cccc3ncccc23)sc2nc3c(cc12)CN(Cc1ccccc1)CC3", "growth": "48.6%"}, {"smiles": "CN1CCN(Cc2ccc(NC(=O)c3cncc(C#Cc4c(N)ncc5ccccc45)c3)cc2C(F)(F)F)CC1", "growth": "-53.2% (active)"}, {"smiles": "CCN(CC)CCOc1ccccc1-n1c(C)ccc1-c1ccccc1", "growth": "22.4%"}, {"smiles": "NC(CCl)=NCC12CC3CC(CC(C3)C1)C2", "growth": "-30.2% (active)"}, {"smiles": "CC(O)CN1CC(O)=C(c2nc3ccccc3s2)C1=N", "note": "(stereo not given)", "growth": "93.8%"}, {"smiles": "COc1ccc(C(=O)COc2cccc(/C=C3\\Cc4ccccc4C3=O)c2)cc1", "growth": "73.4%"}, {"smiles": "COC(=O)[C@]12CC[C@@H](C)[C@H](C)[C@@H]1C1=CC[C@@H]3[C@@]4(C)C[C@@H](O)OC[C@](C)(C=O)C4C(=O)C[C@@]3(C)[C@]1(C)CC2", "note": "(stereo not given in full)", "growth": "-13.3% (active)"}, {"smiles": "CCCCCCCCCCn1cc[n+](C)c1", "growth": "51.9%"}, {"smiles": "COc1ccc(Nc2ncnc3ccc(-c4cncc(NS(C)(=O)=O)c4)cc23)cc1Cl", "growth": "3.01% (active)"}, {"smiles": "O=S(=O)(NCCCNc1nccc(-c2c(-c3cccc(F)c3)nc3sccn23)n1)c1cccc(F)c1", "growth": "40.5%"}, {"smiles": "COc1ccc(/C=C2\\COc3ccc(O)cc3C2=O)cc1OC", "growth": "3.81% (active)"}, {"smiles": "COc1cc(/C=C/C(=O)c2cccc(-n3cc(-c4ccccc4)[nH]c3=O)c2)cc(OC)c1OC", "growth": "-5.55% (active)"}, {"smiles": "Cc1ccc(C(=O)c2ccc(CC(=O)N/N=C/c3ccccc3O)n2C)cc1", "growth": "87%"}, {"smiles": "N#Cc1c(N)nc2c(c1N)C(c1ccc(F)cc1)c1ccc(N)cc1O2", "note": "(stereo not given)", "growth": "110%"}, {"smiles": "CCOC(=O)c1cc(C(=O)c2ccc(OC)c(OC)c2)n2c1ccc1ccccc12", "growth": "99.8%"}, {"smiles": "CC(C)(C)c1cc(C[P+](c2ccccc2)(c2ccccc2)c2ccccc2)cc(C(C)(C)C)c1O", "growth": "-45.3% (active)"}, {"smiles": "COc1ccc(N=N/N=c2\\sc3cc(OC)ccc3n2C)cc1", "growth": "102%"}, {"smiles": "CC(=O)c1c(C)[nH]c(-c2nc3ccc(N4CCN(C)CC4)cc3[nH]2)c1-c1ccc(OCC2CCOCC2)cc1", "growth": "-12.9% (active)"}, {"smiles": "N=S(=O)(NC(=O)c1ccc(Cl)cc1Cl)c1ccc(Br)s1", "note": "(stereo not given)", "growth": "96.8%"}, {"smiles": "C=CCN=c1sc(-c2ccc3ccccc3c2)cn1NC(=O)c1cc2ccc1CCc1ccc(cc1)CC2", "growth": "49.2%"}, {"smiles": "COc1cc(/C(C#N)=C/c2nc3c(N4CCOCC4)nc(Cl)nc3n2C)cc(OC)c1OC", "growth": "-29% (active)"}, {"smiles": "COC(=O)c1nc(-c2ccccc2)oc1S(=O)(=O)n1nc(C)cc1N", "growth": "7.17% (active)"}, {"smiles": "CC(C)(C)CC(C)(C)c1ccc(OCCSC(=N)N)cc1", "growth": "22.2%"}, {"smiles": "Oc1ccc(Br)cc1Sc1cc(Br)ccc1O", "growth": "27.9%"}, {"smiles": "FC(F)(F)c1ccc(-c2cnc(-n3cc(COCCN4CCCCC4)nn3)nc2NC2CCCCCC2)cc1", "growth": "-63.1% (active)"}, {"smiles": "C=C1c2c(C)nn(-c3ccc(O)cc3)c2N(C)C23C[C@@H]1C1(C)c4c(C)nn(-c5ccc(O)cc5)c4N(C)C(C)(C[C@H]12)C3", "note": "(stereo not given in full)", "growth": "4.76% (active)"}, {"smiles": "COc1cccc(CCC2C(=O)CCCC2=O)c1", "growth": "87.2%"}, {"smiles": "N=C(N)c1ccc(-c2ccc(-c3ccccc3)o2)o1", "growth": "-17% (active)"}, {"smiles": "CCn1c(Sc2nnc(NC(C)=O)s2)nc2c1c(=O)n(C)c(=O)n2C", "growth": "124%"}, {"smiles": "COc1ccc(/C=C2\\SC(=S)N(CCCN3CCOCC3)C2=O)c(OC)c1", "growth": "83.1%"}, {"smiles": "CC(=O)O[C@]1(C(C)=O)CCC2C3C[C@H](C)C4=CC(=O)CC[C@]4(C)C3CC[C@@]21C", "note": "(stereo not given in full)", "growth": "87.4%"}, {"smiles": "N#C/C(=C\\NC(=S)N=Nc1c(O)[nH]c2ccccc12)c1nc2ccccc2s1", "growth": "103%"}]}]}
